Hit rate of the full screen: of about 5,500 compounds, about 2,000 (36%) were called active. Another 18% or so got no clear call; they are omitted. Rule as the data show it: active = normalized growth mostly below about 0.91 (no sharp cut-off); inconclusive = no clear call, values can overlap the other calls; inactive = mostly above about 0.92. The list shows a part of the results.
Test: chemical genetic growth profiling, strain panel (AID 1159580);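 also: tested at 20 µM; growth read once vehicle control cultures reached saturation at 30 °C; 1 = growth at the plate median or of vehicle wells; lower values mean less growth of the strain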
Conditions: S. cerevisiae deletion strains, growth OD

Measured: normalized growth

CCCOc1ccc(C(=O)OCCN(CC)CC)cc1N
inactive: locus YAL021C, strain ccr4, active compounds read low 0.979 | locus YAL026C, strain drs2, active compounds read low 1.01 | locus YAL030W, strain snc1, active compounds read low 1 | locus YBL061C, strain skt5, active compounds read low 1 | locus YBR009C, strain hhf1, active compounds read low 1.03 | locus YBR023C, strain chs3, active compounds read low 1.02 | locus YBR171W, strain sec66, active compounds read low 1.02 | locus YBR231C, strain swc5, active compounds read low 1.01 | locus YBR279W, strain paf1, active compounds read low 1.01 | locus YCL011C, strain gbp2, active compounds read low 1 | locus YCL016C, strain dcc1, active compounds read low 1 | locus YCL061C, strain MRC1, active compounds read low 1 | locus YCL069W, strain vba3, active compounds read low 0.999 | locus YCR088W, strain abp1, active compounds read low 1.01 | locus YDL005C, strain med2, active compounds read low 1.01 | locus YDL040C, strain nat1, active compounds read low 1 | locus YDR001C, strain nth1, active compounds read low 1 | locus YDR069C, strain doa4, active compounds read low 1.01 | locus YDR137W, strain rgp1, active compounds read low 1.04 | locus YDR159W, strain sac3, active compounds read low 1.02 | locus YDR195W, strain ref2 0.964 | locus YDR297W, strain sur2, active compounds read low 1 | locus YDR334W, strain swr1, active compounds read low 0.995 | locus YDR335W, strain msn5, active compounds read low 1 | locus YDR392W, strain spt3, active compounds read low 1.02 | locus YEL003W, strain gim4, active compounds read low 1.01 | locus YEL037C, strain rad23, active compounds read low 0.979 | locus YEL061C, strain CIN8 (second series), active compounds read low 1 | locus YER015W, strain faa2, active compounds read low 1.03 | locus YER016W, strain bim1, active compounds read low 1 | locus YER111C, strain swi4, active compounds read low 0.999 | locus YER155C, strain BEM2 (second series), active compounds read low 1 | locus YFR010W, strain ubp6, active compounds read low 0.996 | locus YGL167C, strain pmr1, active compounds read low 1.01 | locus YGL173C, strain kem1, active compounds read low 1 | locus YGL227W, strain vid30, active compounds read low 1 | locus YGL240W, strain doc1, active compounds read low 1.02 | locus YGL253W, strain hxk2, active compounds read low 1.01 | locus YHR013C, strain ard1, active compounds read low 1.01 | locus YHR027C, strain rpn1, active compounds read low 1 | locus YHR030C, strain SLT2, active compounds read low 1.05 | locus YHR079C, strain IRE1, active compounds read low 1.04 | locus YHR142W, strain chs7, active compounds read low 0.981 | locus YJL092W, strain hpr5, active compounds read low 1 | locus YJL095W, strain BCK1 (second series), active compounds read low 1 | locus YJL095W, strain BCK1, active compounds read low 1 | locus YJL115W, strain asf1, active compounds read low 1 | locus YJL129C, strain trk1, active compounds read low 0.995 | locus YJL154C, strain vps35, active compounds read low 1.01 | locus YJL164C, strain tpk1, active compounds read low 0.999 | locus YJL166W, strain qcr8, active compounds read low 1 | locus YJL187C, strain SWE1, active compounds read low 1 | locus YJR066W, strain TOR1, active compounds read low 0.972 | locus YKL160W, strain elf1, active compounds read low 0.989 | locus YKR026C, strain gcn3, active compounds read low 0.984 | locus YKR091W, strain srl3, active compounds read low 1 | locus YLL001W, strain dnm1, active compounds read low 1.01 | locus YLL026W, active compounds read low 1.01 | locus YLL041C, strain sdh2, active compounds read low 0.998 | locus YLR027C, strain aat2, active compounds read low 1 | locus YLR113W, strain HOG1, active compounds read low 0.968 | locus YLR221C, strain rsa3, active compounds read low 1 | locus YLR258W, strain gsy2, active compounds read low 1.01 | locus YLR262C, strain YPT6 (second series), active compounds read low 1.01 | locus YLR320W, strain mms22, active compounds read low 1.02 | locus YLR342W, strain FKS1, active compounds read low 0.999 | locus YLR357W, strain rsc2, active compounds read low 1.01 | locus YLR370C, strain arc18, active compounds read low 1.01 | locus YLR384C, strain iki3, active compounds read low 1 | locus YML120C, strain ndi1, active compounds read low 1.01 | locus YMR058W, strain fet3, active compounds read low 1.01 | locus YMR125W, strain sto1, active compounds read low 1.02 | locus YMR129W, active compounds read low 1.01 | locus YMR205C, strain PFK2, active compounds read low 1.04 | locus YMR231W, strain pep5, active compounds read low 1 | locus YNL071W, strain lat1, active compounds read low 1 | locus YNL183C, strain NPR1, active compounds read low 0.966 | locus YNL209W, strain ssb2, active compounds read low 1 | locus YNL248C, strain rpa49, active compounds read low 0.971 | locus YNL322C, strain KRE1 (second series), active compounds read low 1.01 | locus YNR049C, strain mso1, active compounds read low 1 | locus YOR001W, strain rrp6, active compounds read low 0.984 | locus YOR070C, strain gyp1, active compounds read low 1.02 | locus YOR080W, strain dia2, active compounds read low 1 | locus YOR083W, strain WHI5, active compounds read low 0.986 | locus YOR106W, strain vam3, active compounds read low 0.994 | locus YOR231W, strain MKK1, active compounds read low 1.03 | locus YOR265W, strain rbl2, active compounds read low 1 | locus YOR270C, strain vph1, active compounds read low 1.04 | locus YOR290C, strain snf2, active compounds read low 1.01 | locus YPL051W, strain arl3, active compounds read low 0.997 | locus YPL078C, strain atp4, active compounds read low 0.98 | locus YPL106C, strain sse1, active compounds read low 1.01 | locus YPL240C, strain hsp82, active compounds read low 0.988 | locus YPL256C, strain CLN2, active compounds read low 1.02

— PubChem BioAssay AID1159580 (chemical genetic matrix, 2015)
